Compounds with a hit are over-represented: about 19% of the library has one in this group of screens.
Chronic BCR inh: chronic active BCR signaling inhibition | AID 493014 | ABC-DLBCL IkBa-CBG/CBR reporter, luminescence ratio, 4 h | Potency, µM (highest dose often 46.1 µM), usual class: inhibitors | 0.05% of 340,000 active; active = well fitted inhibition curve with a large enough effect in the signal ratio, with a control signal flat, not every such curve was filed as active; inconclusive = small, poorly fitted or top-dose-only effect, or effect the other way, or a change in a side signal; the % refers to the signal ratio
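Cell line TMD8 (human ABC DLBCL), stably expressing tet-inducible CBG68-IkBa fusion and CBR; IMDM/0.5% FBS; cpd up to 46 uM; dox induction, 4 h, 37C/5% CO2; dual luminescence; green/red ratio; MG132 control.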
DT40 TDP1 CPT: growth inhibition of DT40 Tdp1-/-;hTDP1 cells with camptothecin (screen for TDP1 inhibitors). chicken DT40 Tdp1-/-;hTDP1 cells + 20 nM CPT, ATP luminescence, 48 h. Potency, µM (top dose mostly 46.2 µM), most hits filed as inhibitors. 12% of 420,000 active. AID 686979; also: nearly all actives have a fitted effect of over 55% in size
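Chicken DT40 Tdp1-/- cells complemented with human TDP1, 400 cells/well, exposed to compounds plus 20 nM camptothecin for at least 48 h at 37 C; viability read as ATP content by CellTiter-Glo luminescence.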
SW480 rerep: inducers of DNA re-replication in SW480 colon cancer cells. SW480 DNA re-replication, Hoechst DNA content imaging, 48 h. 1.8% of 340,000 active. Potency, µM (highest dose often 46.1 µM), hits mostly activators; also: nearly all actives have a fitted effect of over 55% in size
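Image-based read-out: total Hoechst fluorescence of nuclei (405 nm excitation, 500-530 nm emission), with hits raising the fraction of high-intensity nuclei. SW480 colon cells incubated 48 hr with compounds at 37 C.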
DT40 TDP1 no CPT: qHTS for Inhibitors of human tyrosyl-DNA phosphodiesterase 1 (TDP1): qHTS in cells in absence of CPT | 15% of 420,000 active | Potency, µM (doses to about 46.2 µM), actives largely listed as inhibitors | DT40 Tdp1-/- hTDP1 cells, no CPT, ATP luminescence, 48 h | AID 686978, 2013; also: nearly all actives have a fitted effect of over 55% in size
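Chicken DT40 Tdp1-/- cells stably complemented with human TDP1 were seeded at 400 cells/well with DMSO in place of 20 nM camptothecin. After compound pinning, cells grew at least 48 hr at 37 °C; viability read by CellTiter-Glo luminescence.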
IL1B secr inh: inhibitors of inflammasome signaling (IL-1 beta secretion). activity change, % at 57.5 µM. AID 743279. 4.7% of 360,000 active. THP-1 LPS/ATP IL-1B secretion, AlphaLISA, 16 h; stronger effect = lower value; in the data active = activity change below about -50%; inconclusive = mostly about -30% to -49%
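Secreted IL-1B measured by AlphaLISA bead assay after 16 h compound exposure of THP-1 cells; compounds (final up to 57.5 uM) added 1 h before LPS (250 ng/mL) and ATP (1.25 mM) stimulation; lower signal means less secretion.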
MCF10A rereplic: induces DNA re-replication in MCF 10a normal breast cells; MCF 10A DNA re-replication, Hoechst nuclear intensity, 48 h; Potency, µM (top dose mostly 46.1 µM), most hits filed as activators; 2.9% of 350,000 active; also: nearly all actives have a fitted effect of over 50% in size
A number is an active result; – = inactive; ? = inconclusive; · = not tested or not shown; [ ] = another dose, or the depositor's remark. Unless noted, calls follow the shape of the dose curve; as a rule, active = well fitted curve in the direction sought with a large enough effect; inconclusive = small, poorly fitted or top-dose-only effect, or another doubt; inactive = no such curve, though single readings can be large; an effect the other way counts as inactive or inconclusive.

SMILES	Chronic BCR inh	DT40 TDP1 CPT	SW480 rerep	DT40 TDP1 no CPT	IL1B secr inh	MCF10A rereplic
COc1ccc(OCCCC(=O)Nc2cccc(SC)c2)cc1	–	–	·	–	–	–
CCOc1ccc(CCNC(=O)c2cc3sccc3n2CC)cc1OCC	·	5.2µM	–	5.8µM	–	–
O=C(C1=C[C@@H](c2ccc3c(c2)OCO3)C[C@@H](OCCCCO)O1)N1CCN(Cc2ccc3c(c2)OCO3)CC1	–	?	–[9.22 µM]	?	–	?
COc1cc(C2C(C(=O)c3cc4ccccc4o3)=C(O)C(=O)N2CCN2CCOCC2)ccc1OCCC(C)C (stereo not given)	?	–	–	?	–	?
Cc1ccc2nc(C3CCCN(C(=S)Nc4cccc(C)c4C)C3)[nH]c2c1 (stereo not given)	?	?	–	18.4µM	–	–
COC(=O)c1c(C(=O)OC)c(-c2ccc(C)cc2)n2c1CCC2	–	–	–	–	–	–
COc1cccc(OC)c1C(=O)Nc1c(C(=O)N2CCN(C)CC2)oc2ccccc12	–	–	–	–	–	–
O=C(c1cccc(Cl)c1)N(Cc1cccc(F)c1)C1CCS(=O)(=O)C1 (stereo not given)	·	–	·	–	·	·
CCOC(=O)C1CCC(CN(Cc2ccc(OC)cc2)S(=O)(=O)c2ccc(F)c(C(=O)Nc3cc(Cl)ccc3OC)c2)CC1 (stereo not given)	–	–	·	–	·	·
Cc1ccc(N=CC=C2OC(C)(C)C(C)(C)O2)cc1	?	–	0.82µM	–	–	16.4µM
COc1ccc(C(=O)Cn2cc([N+](=O)[O-])nc2C)cc1	–	–	–	–	–	–
Cc1ccc(C(C)C)c(OCC(=O)c2c(O)c3ccccc3oc2=O)c1	·	?	–	23µM	–	–
CCOC(=O)Cn1c(C)nc2ccccc21	–	–	–	–	–	–
COc1ccc(/C=N/NC(=O)c2cc(OC)c(OC)c(OC)c2)cc1CN1CCc2cc(OC)c(OC)cc2C1C (stereo not given)	?	?	?	?	–	?
CCC(=O)NS(=O)(=O)c1ccc(-c2c(-c3ccccc3)noc2C)cc1	·	–	·	–	·	·
O=C(CN1C(=O)C(c2ccc(F)cc2)=NC12CCCCCC2)Nc1ccccc1Cl	·	?	·	23.1µM	·	·
O=C(c1ccc(S(=O)(=O)Cc2cc(F)ccc2F)c([N+](=O)[O-])c1)N1CCCCC1	?	?	?	23µM	-110	–
O=C(Cc1c(F)cccc1Cl)OCC(=O)c1ccc[nH]1	–	–	–	–	–	–
CN1CCN(NC(=O)c2cc(Br)ccc2Cl)CC1	–	–	–	–	–	–
Cn1nccc1CNC(=O)c1c(Cl)cnn1C	–	–	?	–	–	–
C1=CN2CC=Cc3cc(/C=C/c4ccnc5ccccc45)cc(c32)C1	·	10µM	·	7.08µM	·	·
COc1ccc(-c2c(-c3cc(OC)cc(OC)c3)n(C)c3ccc(-c4ccc5[nH]ccc5c4)cc23)cc1	–	–	–	–	–	?
O=C(Cc1ccccc1[N+](=O)[O-])N1CCN(S(=O)(=O)c2ccccc2)CC1	–	–	–	–	–	–
COc1ccc(S(=O)(=O)NCc2ccccn2)cc1NC(=O)c1ccccc1	?	4.61µM	9.2µM	4.11µM	–	20.6µM
COc1ccccc1C(=O)NCCC(=O)N(C)CC(=O)Nc1ccc(N2CCOCC2)cc1	–	–	–	–	–	–
SMILES	Chronic BCR inh	DT40 TDP1 CPT	SW480 rerep	DT40 TDP1 no CPT	IL1B secr inh	MCF10A rereplic
Cc1cnc(C)c(-c2ccc(O)c(CN3CCN(C=O)CC3)c2)n1	·	–	·	–	·	·
CC(C(=O)NCc1ccccc1)N(Cc1ccccc1Cl)C(=O)c1snc(C(N)=O)c1N (stereo not given)	?	?	–	–	-75	?
O=C(O)CCCn1c(O)c(C=C2N=c3ccccc3=N2)sc1=S	?	?	–	?	–	?
O=C(Nc1cccnc1)c1ccc2ccccc2c1O	?	–	–	13µM	–	?
O=C(N/N=C/c1cccc(Br)c1)c1ccc(Cn2cc(Br)cn2)o1	–	–	–	?	-73	–
CCN(CC)C(=O)c1c(C)nc2ccccn12	–	–	–	–	–	–
